The target in assay [1] is Ephrin type-A receptor 4 (Homo sapiens) (UniProt P54764). The note with it: at 1 µM.
For assay [2] the target is unchanged. The following applies: at 10 µM.
The target of assay [3] is Ephrin type-A receptor 5 (Homo sapiens) (UniProt P54756). The note with it: at 1 µM.
Assay [4] shares this target. The note with it: at 10 µM.
Assay [5] addresses Ephrin type-A receptor 7 (Homo sapiens) (UniProt Q15375). The following applies: at 1 µM.
Assay [6] has the same target. The following applies: at 10 µM.
The target in assay [7] is T1, Ephrin type-A receptor 8 (Homo sapiens) (UniProt P29322).
T1 sequence (whole entry): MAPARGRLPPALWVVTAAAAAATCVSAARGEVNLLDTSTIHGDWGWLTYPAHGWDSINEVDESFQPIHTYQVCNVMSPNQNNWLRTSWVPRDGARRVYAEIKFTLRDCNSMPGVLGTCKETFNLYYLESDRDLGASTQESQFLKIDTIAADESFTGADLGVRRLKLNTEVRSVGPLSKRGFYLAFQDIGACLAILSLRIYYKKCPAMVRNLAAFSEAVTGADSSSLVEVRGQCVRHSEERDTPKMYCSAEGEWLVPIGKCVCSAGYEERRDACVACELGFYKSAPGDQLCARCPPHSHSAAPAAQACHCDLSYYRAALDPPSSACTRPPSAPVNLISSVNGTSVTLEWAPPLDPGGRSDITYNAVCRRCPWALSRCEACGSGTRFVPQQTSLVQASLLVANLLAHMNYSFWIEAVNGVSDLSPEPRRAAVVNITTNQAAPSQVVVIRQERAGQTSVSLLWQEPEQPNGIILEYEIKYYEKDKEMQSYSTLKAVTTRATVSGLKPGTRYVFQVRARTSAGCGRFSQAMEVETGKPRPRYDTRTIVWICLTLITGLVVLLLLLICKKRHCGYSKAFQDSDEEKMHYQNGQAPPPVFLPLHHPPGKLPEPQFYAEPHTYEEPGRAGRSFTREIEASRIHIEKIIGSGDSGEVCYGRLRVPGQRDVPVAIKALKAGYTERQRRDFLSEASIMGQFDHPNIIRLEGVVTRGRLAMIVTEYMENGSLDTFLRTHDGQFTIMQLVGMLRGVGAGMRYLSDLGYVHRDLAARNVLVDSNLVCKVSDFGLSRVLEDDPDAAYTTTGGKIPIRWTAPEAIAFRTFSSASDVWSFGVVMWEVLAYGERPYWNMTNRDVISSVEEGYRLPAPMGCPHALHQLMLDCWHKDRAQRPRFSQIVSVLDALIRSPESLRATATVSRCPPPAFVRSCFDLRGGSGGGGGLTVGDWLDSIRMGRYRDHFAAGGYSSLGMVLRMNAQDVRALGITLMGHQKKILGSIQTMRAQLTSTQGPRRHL
The following applies: at 10 µM.

In assay [8] the target is T2, Ephrin type-B receptor 1 (Homo sapiens) (UniProt P54762).
T2 sequence (whole entry): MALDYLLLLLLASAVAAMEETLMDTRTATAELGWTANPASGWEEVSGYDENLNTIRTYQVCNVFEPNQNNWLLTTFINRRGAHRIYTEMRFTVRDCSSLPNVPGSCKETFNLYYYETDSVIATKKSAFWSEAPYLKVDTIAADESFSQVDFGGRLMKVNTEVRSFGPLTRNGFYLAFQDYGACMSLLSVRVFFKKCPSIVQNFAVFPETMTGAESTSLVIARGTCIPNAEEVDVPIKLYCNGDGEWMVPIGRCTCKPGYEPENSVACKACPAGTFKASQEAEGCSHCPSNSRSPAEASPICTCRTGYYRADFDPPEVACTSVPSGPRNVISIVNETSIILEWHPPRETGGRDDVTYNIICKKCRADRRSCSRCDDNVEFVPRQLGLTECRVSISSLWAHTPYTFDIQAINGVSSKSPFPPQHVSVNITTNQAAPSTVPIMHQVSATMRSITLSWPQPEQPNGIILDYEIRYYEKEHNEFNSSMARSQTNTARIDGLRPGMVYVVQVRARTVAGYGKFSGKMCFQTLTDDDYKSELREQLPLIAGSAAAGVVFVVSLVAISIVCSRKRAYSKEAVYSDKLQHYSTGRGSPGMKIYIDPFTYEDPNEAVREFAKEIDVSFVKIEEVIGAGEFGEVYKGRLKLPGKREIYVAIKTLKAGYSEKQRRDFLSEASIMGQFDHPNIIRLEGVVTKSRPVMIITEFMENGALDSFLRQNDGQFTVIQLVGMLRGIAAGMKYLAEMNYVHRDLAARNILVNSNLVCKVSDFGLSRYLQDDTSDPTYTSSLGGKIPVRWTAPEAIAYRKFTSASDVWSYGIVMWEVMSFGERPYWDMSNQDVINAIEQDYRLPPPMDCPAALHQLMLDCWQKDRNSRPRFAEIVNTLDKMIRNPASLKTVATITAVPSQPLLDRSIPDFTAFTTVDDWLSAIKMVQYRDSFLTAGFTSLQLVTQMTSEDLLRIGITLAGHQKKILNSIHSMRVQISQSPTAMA
The following applies: at 1 µM.

The target of assay [9] is T2, Ephrin type-B receptor 1 (Homo sapiens). The note with it: at 10 µM.
In assay [10] the target is T3, Ephrin type-B receptor 2 (Homo sapiens) (UniProt P29323).
T3 sequence (whole entry): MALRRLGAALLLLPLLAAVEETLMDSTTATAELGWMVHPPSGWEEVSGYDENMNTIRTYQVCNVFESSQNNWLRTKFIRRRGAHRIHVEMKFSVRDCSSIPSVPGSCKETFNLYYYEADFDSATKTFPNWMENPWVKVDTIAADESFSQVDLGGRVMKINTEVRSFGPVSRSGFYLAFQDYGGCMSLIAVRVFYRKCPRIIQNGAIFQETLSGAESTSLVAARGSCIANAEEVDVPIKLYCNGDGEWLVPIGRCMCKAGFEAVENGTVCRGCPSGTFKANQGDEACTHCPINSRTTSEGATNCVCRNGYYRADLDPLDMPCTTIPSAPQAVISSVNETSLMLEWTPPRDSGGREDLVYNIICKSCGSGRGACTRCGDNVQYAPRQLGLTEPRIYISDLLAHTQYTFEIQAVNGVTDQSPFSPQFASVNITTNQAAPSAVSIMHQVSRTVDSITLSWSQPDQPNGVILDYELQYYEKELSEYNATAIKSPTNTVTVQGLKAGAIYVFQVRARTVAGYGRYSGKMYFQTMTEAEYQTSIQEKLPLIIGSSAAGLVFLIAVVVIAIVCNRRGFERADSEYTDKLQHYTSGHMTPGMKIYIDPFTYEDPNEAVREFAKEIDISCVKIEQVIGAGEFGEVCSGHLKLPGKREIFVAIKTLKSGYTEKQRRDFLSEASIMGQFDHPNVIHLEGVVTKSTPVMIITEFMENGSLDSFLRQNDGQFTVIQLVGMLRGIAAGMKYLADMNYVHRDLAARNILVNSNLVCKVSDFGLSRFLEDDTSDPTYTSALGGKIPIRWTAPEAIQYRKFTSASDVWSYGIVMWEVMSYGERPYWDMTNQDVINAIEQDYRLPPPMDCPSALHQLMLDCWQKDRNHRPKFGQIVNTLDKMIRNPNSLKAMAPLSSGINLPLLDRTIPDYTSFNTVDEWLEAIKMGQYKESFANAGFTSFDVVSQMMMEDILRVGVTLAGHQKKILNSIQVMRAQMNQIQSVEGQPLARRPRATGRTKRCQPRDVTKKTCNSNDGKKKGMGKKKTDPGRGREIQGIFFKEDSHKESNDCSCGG
The following applies: at 1 µM.

The target in assay [11] is T3, Ephrin type-B receptor 2 (Homo sapiens). The note with it: at 10 µM.
The target in assay [12] is T4, Ephrin type-B receptor 3 (Homo sapiens) (UniProt P54753).
T4 sequence (whole entry): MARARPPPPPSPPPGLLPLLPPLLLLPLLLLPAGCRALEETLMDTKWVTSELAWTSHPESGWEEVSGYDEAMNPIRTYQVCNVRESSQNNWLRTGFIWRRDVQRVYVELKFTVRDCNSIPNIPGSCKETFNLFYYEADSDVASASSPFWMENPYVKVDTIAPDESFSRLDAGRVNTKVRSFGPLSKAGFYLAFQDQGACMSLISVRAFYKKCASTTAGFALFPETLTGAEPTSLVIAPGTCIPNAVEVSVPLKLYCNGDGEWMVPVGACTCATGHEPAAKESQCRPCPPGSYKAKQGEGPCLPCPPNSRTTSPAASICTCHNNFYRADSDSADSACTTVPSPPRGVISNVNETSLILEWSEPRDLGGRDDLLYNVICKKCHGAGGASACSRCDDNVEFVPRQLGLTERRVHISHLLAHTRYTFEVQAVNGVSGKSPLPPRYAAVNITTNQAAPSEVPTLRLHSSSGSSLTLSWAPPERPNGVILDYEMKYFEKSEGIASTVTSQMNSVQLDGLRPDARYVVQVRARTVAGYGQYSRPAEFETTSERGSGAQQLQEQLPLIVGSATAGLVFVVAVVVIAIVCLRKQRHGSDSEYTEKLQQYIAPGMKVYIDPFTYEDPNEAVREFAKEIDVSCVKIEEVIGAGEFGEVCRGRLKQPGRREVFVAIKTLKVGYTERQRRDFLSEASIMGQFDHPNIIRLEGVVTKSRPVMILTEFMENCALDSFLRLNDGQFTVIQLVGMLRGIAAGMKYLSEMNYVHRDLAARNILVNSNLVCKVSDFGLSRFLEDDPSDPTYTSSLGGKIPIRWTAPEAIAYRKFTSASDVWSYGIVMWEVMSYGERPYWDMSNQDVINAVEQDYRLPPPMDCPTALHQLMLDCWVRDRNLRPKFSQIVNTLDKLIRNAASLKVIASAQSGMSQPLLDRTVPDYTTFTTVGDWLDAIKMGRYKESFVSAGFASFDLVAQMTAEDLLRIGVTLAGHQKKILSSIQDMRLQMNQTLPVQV
The note with it: at 1 µM.

Assay [13] addresses Focal adhesion kinase 1 (Homo sapiens) (UniProt Q05397). The following applies: at 1 µM.

The term residual activity denotes the signal under treatment as a percentage of the control signal.

Chain of Ephrin type-A receptor 7 (Homo sapiens) (Q15375 28-998 limits assumed): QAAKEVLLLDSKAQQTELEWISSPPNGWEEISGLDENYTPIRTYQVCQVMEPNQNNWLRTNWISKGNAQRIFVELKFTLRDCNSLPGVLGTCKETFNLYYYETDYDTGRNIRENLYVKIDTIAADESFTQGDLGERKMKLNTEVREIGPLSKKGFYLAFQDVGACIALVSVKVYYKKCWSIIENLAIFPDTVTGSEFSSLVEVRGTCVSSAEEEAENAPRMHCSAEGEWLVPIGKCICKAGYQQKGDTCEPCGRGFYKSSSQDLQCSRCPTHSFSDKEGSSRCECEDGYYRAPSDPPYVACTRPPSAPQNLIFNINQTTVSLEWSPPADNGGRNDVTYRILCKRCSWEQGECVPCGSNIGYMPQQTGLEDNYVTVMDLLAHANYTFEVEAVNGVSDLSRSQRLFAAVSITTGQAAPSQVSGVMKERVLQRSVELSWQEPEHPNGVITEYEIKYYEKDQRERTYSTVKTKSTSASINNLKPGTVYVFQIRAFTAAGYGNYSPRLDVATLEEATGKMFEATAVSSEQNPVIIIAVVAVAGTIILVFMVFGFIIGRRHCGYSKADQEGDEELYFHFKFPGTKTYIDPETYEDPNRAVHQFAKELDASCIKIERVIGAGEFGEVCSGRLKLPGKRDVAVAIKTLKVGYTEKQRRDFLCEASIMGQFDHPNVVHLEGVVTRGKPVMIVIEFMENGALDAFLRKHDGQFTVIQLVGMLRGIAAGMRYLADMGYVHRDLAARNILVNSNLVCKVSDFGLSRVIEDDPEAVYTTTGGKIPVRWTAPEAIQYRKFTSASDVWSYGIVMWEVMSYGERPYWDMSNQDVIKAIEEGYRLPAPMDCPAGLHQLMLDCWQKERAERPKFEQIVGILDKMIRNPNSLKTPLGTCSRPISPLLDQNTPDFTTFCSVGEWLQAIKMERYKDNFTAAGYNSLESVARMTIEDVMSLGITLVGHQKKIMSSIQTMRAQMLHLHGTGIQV
Chain of Ephrin type-A receptor 4 (Homo sapiens) (P54764 whole entry): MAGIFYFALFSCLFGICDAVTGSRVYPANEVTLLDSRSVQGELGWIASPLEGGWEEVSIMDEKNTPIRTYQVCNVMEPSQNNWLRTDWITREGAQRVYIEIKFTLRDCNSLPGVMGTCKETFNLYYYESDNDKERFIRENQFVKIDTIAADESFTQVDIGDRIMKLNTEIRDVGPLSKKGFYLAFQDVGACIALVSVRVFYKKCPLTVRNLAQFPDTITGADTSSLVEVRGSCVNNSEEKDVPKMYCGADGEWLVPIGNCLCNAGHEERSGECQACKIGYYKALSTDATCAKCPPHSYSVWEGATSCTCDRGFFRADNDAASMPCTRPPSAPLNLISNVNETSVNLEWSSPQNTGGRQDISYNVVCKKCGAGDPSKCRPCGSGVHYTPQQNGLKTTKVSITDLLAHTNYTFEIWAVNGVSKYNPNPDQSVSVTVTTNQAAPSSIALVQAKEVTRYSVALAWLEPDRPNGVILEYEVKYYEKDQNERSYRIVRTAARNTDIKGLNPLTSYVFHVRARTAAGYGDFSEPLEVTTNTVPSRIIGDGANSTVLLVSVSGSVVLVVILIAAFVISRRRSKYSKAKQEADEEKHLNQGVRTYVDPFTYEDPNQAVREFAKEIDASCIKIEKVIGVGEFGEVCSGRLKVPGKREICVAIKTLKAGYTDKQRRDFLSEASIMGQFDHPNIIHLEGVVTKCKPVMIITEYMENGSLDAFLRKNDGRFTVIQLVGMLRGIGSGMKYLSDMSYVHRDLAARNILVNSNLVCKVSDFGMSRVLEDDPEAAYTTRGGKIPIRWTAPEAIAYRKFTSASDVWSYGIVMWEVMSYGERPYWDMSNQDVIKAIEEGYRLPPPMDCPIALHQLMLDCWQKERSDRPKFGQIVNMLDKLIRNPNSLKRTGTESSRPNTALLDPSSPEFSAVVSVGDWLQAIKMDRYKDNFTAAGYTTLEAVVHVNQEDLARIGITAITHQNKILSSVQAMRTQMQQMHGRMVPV
Chain of Ephrin type-A receptor 5 (Homo sapiens) (P54756 whole entry): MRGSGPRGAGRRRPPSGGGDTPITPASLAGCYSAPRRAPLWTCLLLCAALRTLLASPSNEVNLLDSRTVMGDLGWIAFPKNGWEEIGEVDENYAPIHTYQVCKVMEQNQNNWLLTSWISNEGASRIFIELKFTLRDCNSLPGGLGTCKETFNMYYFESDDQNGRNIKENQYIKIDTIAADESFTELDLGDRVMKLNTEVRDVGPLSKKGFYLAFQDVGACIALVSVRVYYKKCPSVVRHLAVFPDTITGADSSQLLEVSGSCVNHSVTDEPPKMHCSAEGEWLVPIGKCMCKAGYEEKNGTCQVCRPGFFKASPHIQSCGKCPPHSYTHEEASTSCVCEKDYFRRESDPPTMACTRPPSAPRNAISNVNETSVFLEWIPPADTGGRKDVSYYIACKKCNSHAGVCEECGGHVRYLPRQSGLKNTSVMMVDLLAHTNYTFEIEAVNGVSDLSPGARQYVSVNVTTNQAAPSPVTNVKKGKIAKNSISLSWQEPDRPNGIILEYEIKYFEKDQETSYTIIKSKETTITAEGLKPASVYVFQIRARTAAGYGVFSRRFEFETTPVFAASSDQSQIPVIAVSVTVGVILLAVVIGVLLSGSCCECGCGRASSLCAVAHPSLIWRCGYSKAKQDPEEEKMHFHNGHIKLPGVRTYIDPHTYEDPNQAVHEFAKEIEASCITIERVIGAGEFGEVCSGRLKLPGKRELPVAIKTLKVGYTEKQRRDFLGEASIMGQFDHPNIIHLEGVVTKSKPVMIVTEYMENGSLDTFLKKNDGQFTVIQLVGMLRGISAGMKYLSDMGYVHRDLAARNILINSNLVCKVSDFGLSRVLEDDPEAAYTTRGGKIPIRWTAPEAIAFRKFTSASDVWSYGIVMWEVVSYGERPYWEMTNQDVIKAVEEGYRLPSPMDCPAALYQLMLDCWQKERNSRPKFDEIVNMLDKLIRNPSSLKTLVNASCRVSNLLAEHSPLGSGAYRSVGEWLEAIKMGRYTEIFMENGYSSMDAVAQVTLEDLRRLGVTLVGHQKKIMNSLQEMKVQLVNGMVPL
Chain of Focal adhesion kinase 1 (Homo sapiens) (Q05397 2-1052 limits assumed): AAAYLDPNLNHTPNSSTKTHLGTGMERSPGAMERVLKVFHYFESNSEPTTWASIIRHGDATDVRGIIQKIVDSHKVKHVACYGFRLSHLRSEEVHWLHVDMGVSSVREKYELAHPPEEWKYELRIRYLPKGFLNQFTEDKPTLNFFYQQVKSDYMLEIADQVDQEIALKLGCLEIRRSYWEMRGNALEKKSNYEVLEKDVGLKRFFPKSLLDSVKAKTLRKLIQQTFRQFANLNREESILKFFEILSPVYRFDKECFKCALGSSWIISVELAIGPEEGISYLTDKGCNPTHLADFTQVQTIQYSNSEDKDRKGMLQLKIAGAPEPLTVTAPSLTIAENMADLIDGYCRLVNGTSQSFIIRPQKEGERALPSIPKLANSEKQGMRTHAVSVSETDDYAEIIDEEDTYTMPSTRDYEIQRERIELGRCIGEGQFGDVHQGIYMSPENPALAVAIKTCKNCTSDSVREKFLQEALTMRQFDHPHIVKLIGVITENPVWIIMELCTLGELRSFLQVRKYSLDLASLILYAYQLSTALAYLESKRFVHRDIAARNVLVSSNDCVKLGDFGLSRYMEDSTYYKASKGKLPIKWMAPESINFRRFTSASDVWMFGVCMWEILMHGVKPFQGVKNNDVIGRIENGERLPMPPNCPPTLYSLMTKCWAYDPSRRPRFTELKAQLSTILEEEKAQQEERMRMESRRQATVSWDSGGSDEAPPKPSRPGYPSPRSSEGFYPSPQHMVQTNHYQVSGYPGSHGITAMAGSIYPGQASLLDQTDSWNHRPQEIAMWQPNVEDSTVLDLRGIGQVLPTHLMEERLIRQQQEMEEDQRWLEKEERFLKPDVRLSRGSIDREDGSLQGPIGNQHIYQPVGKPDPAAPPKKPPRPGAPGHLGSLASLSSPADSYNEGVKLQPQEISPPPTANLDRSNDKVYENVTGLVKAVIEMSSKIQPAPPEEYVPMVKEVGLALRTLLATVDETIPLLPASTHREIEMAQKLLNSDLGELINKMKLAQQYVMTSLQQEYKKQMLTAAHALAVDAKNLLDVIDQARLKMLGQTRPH

Consider `Nc1nc(Nc2ccc(S(N)(=O)=O)cc2)nn1C(=O)c1c(F)cccc1F`, for which the residual activity in assay [1] worked out at 108%; in assay [2] it was 95%; in assay [3], 103%; in assay [4], 73%; in assay [5], 52%; in [6], 8%. Besides, the residual activity in assay [7] is 55%; in assay [8] it was 78%; in [9], 14%; in [10] it was 103%; in [11], 68%; in assay [12], 115% (inactive). For the same compound, the residual activity in assay [13] was found to be 102%.

The values above are taken from ChEMBL document CHEMBL2218924, “A broad activity screen in support of a chemogenomic map for kinase signalling research and drug discovery” (Biochem J, 2013).
